# Screening data from PubChem.
# The entries come from a sample that favours hits as a whole.
# LmPK inhibitor: LmPK (Leishmania mexicana) enzyme inhibition | purified LmPK, Kinase-Glo ATP luminescence, 1 h | Potency, µM (doses to about 57.5 µM), inactives show at the highest dose activity change, negative = inhibition, actives largely listed as inhibitors | hit rate 0.37% among 290,000 | AID 1721; also: potency is read from the fitted curve at half-maximal effect; % is scaled to controls: 0 for no effect and ±100 for the full control effect
# Target sequence (Q27686 whole entry, looked up): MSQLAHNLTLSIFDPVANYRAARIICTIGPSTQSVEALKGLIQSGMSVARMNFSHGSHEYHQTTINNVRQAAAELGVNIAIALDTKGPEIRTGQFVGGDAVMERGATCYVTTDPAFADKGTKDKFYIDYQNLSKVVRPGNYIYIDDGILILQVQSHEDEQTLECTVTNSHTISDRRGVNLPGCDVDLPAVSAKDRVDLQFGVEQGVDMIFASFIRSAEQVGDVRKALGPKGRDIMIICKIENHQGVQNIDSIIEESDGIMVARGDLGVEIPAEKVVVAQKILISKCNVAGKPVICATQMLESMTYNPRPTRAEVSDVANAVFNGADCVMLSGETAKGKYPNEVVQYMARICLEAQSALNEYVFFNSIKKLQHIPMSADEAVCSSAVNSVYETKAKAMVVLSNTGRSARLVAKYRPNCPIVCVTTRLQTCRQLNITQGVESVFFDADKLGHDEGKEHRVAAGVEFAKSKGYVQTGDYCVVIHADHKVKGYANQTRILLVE
#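 In 50 mM imidazole pH 7.2 with 7 mM MgCl2, LmPK (0.1 nM) turned over PEP (0.5 mM) and ADP (0.1 mM) for 1 h at room temperature. Luciferase read-out of ATP.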
# TbPYK inhibitor: T. brucei pyruvate kinase inhibition; Potency, µM (highest dose often 76.8 µM), inactives show at the top dose activity, negative = inhibition, actives largely listed as inhibitors; hit rate 0.12% among 410,000; Q57TT1; TbPYK enzyme, Kinase-Glo Plus ATP luminescence, 45 min; also: potency is read from the fitted curve at half-maximal effect; % is scaled to controls: 0 for no effect and ±100 for the full control effect; nearly all actives have a fitted effect of over 50% in size
#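 Screened from lowest to highest concentration, compounds were pinned into TbPYK/substrate mixtures, and ADP (130 uM final) was added. Plates sat at room temperature for 45 min prior to Kinase-Glo Plus detection by luminescence.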
# FBPA Giardia inh: inhibitors of Giardia lamblia fructose-1,6-bisphosphate aldolase; A8B2U2; purified Giardia FBPA; Potency, µM (top dose mostly 59.6 µM), without a hit: at the highest dose activity, negative = inhibition, usual class: inhibitors; hit rate 0.71% among 290,000; also: potency is read from the fitted curve at half-maximal effect; % is scaled to controls: 0 for no effect and ±100 for the full control effect; nearly all actives have a fitted effect of over 55% in size
#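 40 nM FBPA preincubated 10 min at RT with compound (up to 57.5 uM final), then substrate plus GAPDH/TPI/NAD/arsenate coupling and diaphorase/resazurin added. Fluorescence read after 20 min at RT, 525/598 nm.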
# CHX counter: affects cycloheximide protein synthesis inhibition readout, counter-screen; cell reporter, cycloheximide protein synthesis inhibition counterscreen; max response, %; hit rate 12% among 300,000; AID 2314; in the data active = max response mostly above about 13%, no sharp cut-off; inactive = mostly below about 14%; also: read at 38.3 µM for the half of the compounds with a filed dose; 0% is about no effect
# Shiga inhibitor: blocks Shiga toxin action in Vero cells. Vero cells, Shiga toxin protein synthesis inhibition reporter. inhibition, % at 38.7 µM. hit rate 9.2% among 290,000. AID 2315; in the data active = inhibition mostly above about 28%, no sharp cut-off; inactive = mostly below about 43%; also: 0% is about no effect
# RE007 growth inh: less growth of the S. pombe RE007 Vpr strain | Potency, µM (highest dose often 92.2 µM), without a hit: at the highest dose activity change, negative = less growth, hits mostly inhibitors | S. pombe RE007 Vpr strain, BacTiter-Glo ATP luminescence, 24 h | hit rate 0.21% among 360,000; active = well fitted falling curve with a large enough effect; inconclusive = small, poorly fitted or top-dose-only effect; inactive = no such curve, though single readings can be large or run the other way; also: potency is read from the fitted curve at half-maximal effect; % is scaled to controls: 0 for no effect and ±100 for the full control effect; nearly all actives have a fitted effect of over 50% in size
#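 Fission yeast strain RE007, carrying one chromosomally integrated HIV-1 vpr copy, was seeded at OD 0.01 in PMG+AL medium with 23 nL pinned compound. After 24 h at 30 °C and 99% humidity, viability was read by BacTiter-Glo luminescence.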
# Starred values were filed as active, the others as inactive; i = inactive; ? = inconclusive; . = no result given; [ ] = dose if it differs, or a comment. Unless noted, calls follow the shape of the dose curve; as a rule, active = well fitted curve in the direction sought with a large enough effect; inconclusive = small, poorly fitted or top-dose-only effect, or another doubt; inactive = no such curve, though single readings can be large; an effect the other way counts as inactive or inconclusive.
SMILES,LmPK inhibitor,TbPYK inhibitor,FBPA Giardia inh,CHX counter,Shiga inhibitor,RE007 growth inh
Cc1cc(Cl)ccc1OCc1nnc(-c2ccccc2C)o1,.,-0.7%,.,.,.,16.3%
CCN(CC)c1sc(S(=O)(=O)c2ccccc2)nc1S(=O)(=O)c1ccc(C)cc1,.,-9.3%,.,.,.,.
COc1ccc(OC)c(S(=O)(=O)NCc2ccc3c(c2)CCN3C(=O)c2cccc(C)c2)c1,.,3.6%,.,.,.,.
CC1=NN(C(=O)c2ccco2)C(O)(c2ccccc2)C1 (configuration not stated),-0.3%,2.3%,-6.8%,45.4*,80.2*,12.8%
COc1ccc(/C=N/NC(=O)c2ccccc2Cl)cc1CSc1nc2ccccc2s1,-2.9%,3.6%,-5.1%,-0.3,15.8,8.1%
CC1CC(CC(=O)NNc2nc(-c3ccccc3)cs2)C(=O)O1 (configuration not stated),7.8%,-3.6%,5.0%,-4.0,-2.2,12.2%
CC(=O)c1ccc(NC(=O)N2CCCC(C(=O)c3ccc4c(c3)OCO4)C2)cc1 (configuration not stated),-6.4%,-7.0%,2.1%,15.7*,52.8*,12.3%
CC(C)N(C(=O)Cn1cc(S(=O)(=O)Cc2ccc(Br)cc2)c2ccccc21)C(C)C,.,0.0%,.,.,.,.
COCCn1c(=O)c(C)nc2cnc(N3CCN(C)CC3)nc21,.,.,6.0%,.,.,.
CC(=O)c1c(C)[nH]c(C(=O)Nc2ccc(N3CCCCCC3)cc2)c1C,.,-20.5%,.,.,.,-1.4%
S=c1[nH]nc(-c2ccccc2)n1Cc1ccccc1,10µM*,?,6.1%,-0.7,-16.4,4.2%
O=C(c1ccc(-c2ccccc2)cc1)N1CCN(c2ccccc2)CC1,1.8%,5.7%,-2.9%,13.2*,28.1,-5.6%
COc1ccc([C@]23Cc4cc(C#N)ccc4C(O2)C2=C(CC4(CCCCC4)OC2=O)O3)cc1,-11.0%[11.5 µM],.,7.2%[12.9 µM],-1.6,i,.
COc1ccc2cc(CN(CC3CCCO3)C(=O)Nc3ccccc3)c(=O)[nH]c2c1 (configuration not stated),10.2%,1.8%,0.3%,7.2,6.1,3.4%
N#C/C(=C\c1ccc([N+](=O)[O-])cc1)c1nc(C2CC2)cs1,-0.2%,0.3%,-2.1%,20.6*,15.4,21.8%
Nc1nc2ccccc2n1/N=C/c1ccc2c(c1)OCO2,-25.3%,8.4%,-6.3%,31.9*,91.4*,-10.6%
CCc1nn(CC(=O)NC(C)CC)c(=O)c2cc3c(OC)cccc3n12 (configuration not stated),.,4.3%,.,.,.,.
CC1=C(c2ccc(Cl)cc2)S(=O)(=O)N=C1N1CCN(c2cccc(C(F)(F)F)c2)CC1,.,1.5%,.,.,.,.
COc1ccc(-c2ccc(CCC(=O)O)n2-c2ccc(Cl)cc2C)cc1,.,-12.3%,.,.,.,.
Cc1cccc(C(=O)OCC(=O)c2ccc3c(c2)OCO3)c1O,-5.6%,-1.5%,10.7%,70.8*,77.9*,-28.8%
O=C(COC(=O)c1ccccc1Nc1ccccc1)c1ccccc1,0.8%,-3.9%,0.7%,29.8*,34.7,-8.4%
Cc1cc(C)cc(-n2c(C)cc(/C=N/NC(=O)c3ccncc3)c2C)c1,4.7%,8.6%,-8.8%,7.1,17.7,-7.5%
COC(=O)c1ccc2c(c1)C(C)(C)C(/C=C/c1ccccc1O)=[N+]2C,14.1µM*,?,?,-12.7,-26.2,?
O=C(Nc1nc(-c2ccccn2)cs1)c1ccc(Br)s1,5.3%,-8.0%,?,9.8,-3.8,?
C/C(=N\NC(=O)c1c(Cl)cnn1C)c1ccc(NC(=O)c2ccncc2)cc1,-3.3%,2.6%,-0.1%,15.6*,15.7,2.2%
SMILES,LmPK inhibitor,TbPYK inhibitor,FBPA Giardia inh,CHX counter,Shiga inhibitor,RE007 growth inh
O=C(NCCN1CCOCC1)c1cc(-c2ccc(Cl)cc2Cl)on1,-0.9%,1.4%,-5.2%,20.2*,50.2*,9.7%
O=C(O)COc1ccc(/C=C/C(=O)c2ccc(C3CCCCC3)cc2)cc1,0.9%,3.3%,7.3%,25.8*,48.9,7.8%
O=C(OCc1nc2ccccc2s1)c1ccc([N+](=O)[O-])o1,-4.4%,3.1%,1.8%,6.6,1.3,?
NC(=O)COC(=O)c1ccc(Oc2ccccc2)cc1,1.2%,-0.5%,-6.5%,27.8*,34.4,7.5%
Cc1ccc(C)c(NS(=O)(=O)c2ccc3oc(=O)c4ncn(C)c4c3c2)c1,.,0.8%,.,.,.,.
CC(C)(C)C(=O)O/N=C(\N)c1c(Cl)cccc1Cl,-2.1%,-0.6%,7.3%,-1.8,4.3,-0.9%
